Measured values taken from PubChem BioAssay (NCI).
This is part of a sample that, as a whole, favours compounds with a hit. Of some 83,000 tested, about 20% had one in any assay.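 Single-concentration screen, 48 h exposure, 96-well plates. Endpoint: percent growth. Below 10 = active.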 Values without a mark were called inactive. Activity calls are given as the source filed them.

System: SR leukemia
Experiment: NCI-60 one-dose screen, 48 h (100 = growth as untreated, 0 = no growth, -100 = all killed)
Details: 10 µM unless noted

Compound | growth
COc1cccc(CC(C)=C(c2ccc(OCCN(C)C)cc2)c2ccc(OCCN(C)C)cc2)c1 | -17% (active)
N/C(=N\C(N)=N\c1nc2ccccc2s1)c1cccc(Br)c1 | 33.2%
O=C(Nc1ccc(Cl)c(Cl)c1)NS(=O)(=O)c1cnccc1Oc1ccc(F)cc1 | 51.2%
Cc1ccc(S(=O)(=O)NC(=O)n2cc(-c3ccncc3)c(-c3ccc(Cl)c(O)c3)n2)cc1 | 83.3%
CCN(CC)CCC(CNc1ccnc2cc(Cl)ccc12)c1ccc(Cl)cc1 (centres undefined) | -13.2% (active)
CCN(CC)CCOc1ccc(Cl)c(C)c1 | 92.3%
OC(c1cc2cc(Br)ccc2c2cc(Br)ccc12)C1CCCCN1 (centres undefined) | -74.1% (active)
CCN(CC)CCC(CNc1ccnc2cc(Cl)ccc12)c1ccccc1 (centres undefined) | 20.5%
CCCCCCCCCCCCNC(=O)[C@H]1CSC(c2cc3ccccc3s2)N1 (some centres undefined) | -34.6% (active)
CCCCCCN1CSC(=S)N(CCCCCC)C1 | 104%
CC1(c2ccc(Cl)cc2)OC(=O)CC(=O)O1 | 78.5%
O=C(NS(=O)(=O)c1ccc2ccccc2c1)n1cc(-c2ccncc2)c(-c2ccc(Cl)c(O)c2)n1 | 61.8%
CN(C)CCOC(=O)Nc1ccccc1Cl | 104%
Cc1c(C(=O)/C=C/c2csc3ccccc23)[n+](=O)c2ccccc2n1[O-] | 13.5%
CN(C)CCCN(c1nc(C(Cl)(Cl)Cl)ns1)c1nc(C(Cl)(Cl)Cl)ns1 | 17.1%
CC[N+](CC)=c1cc2oc3cc(N(C)C)ccc3nc-2cc1C | 59%
CCN(CC)CCC(CNc1c2ccc(Cl)cc2nc2ccc(OC)cc12)c1ccccc1 (centres undefined) | -6.4% (active)
CN1CCN(Cc2ccc(NC(=O)c3nc4ccc5[nH]ncc5c4c4c3CCC4)cc2C(F)(F)F)CC1 | -31.6% (active)
COc1ccc(N=Cc2c(O)ccc3c2oc2cc(Cl)c(O)c(Cl)c23)cc1 | 83%
O=C(O)C1CCCCN1c1nc(Cl)nc(Cl)n1 (centres undefined) | 118%

Compound | growth
C=CCn1c2ccccc2c2c3c(c4c5ccccc5n(CC=C)c4c21)C(=O)N(O)C3=O | 7.52% (active)
Nc1cccc(Cl)c1N | 92.5%
O=C(NS(=O)(=O)c1ccccc1)n1cc(-c2ccncc2)c(-c2ccc(Cl)c(O)c2)n1 | 97.2%
Cc1csc(NC(c2ccc(Br)cc2)c2c(C)nc3ccccn23)n1 (centres undefined) | 96.6%
O=S(=O)(c1ccc(OCCO)cc1)c1ccc(OCCO)cc1 | 99.4%
COc1cc(-c2nn(C(=O)NS(=O)(=O)c3ccccc3)cc2-c2ccncc2)ccc1Cl | 89.1%
N=c1ccc2nc3ccc(N)cc3sc-2c1 | 38.2%
Cc1ccc(Cc2c(C=O)nc(N)[nH]c2=O)c2ccccc12 | 63.5%
CCN(CC)CCCC(C)Nc1c2ccc(Cl)cc2nc2cc(OC)c(OC)cc12 (centres undefined) | -14.2% (active)
CCCCCCCCCCCCNC(=O)[C@H]1CSC(c2ccsc2)N1 (some centres undefined) | -44% (active)
CC(C)(C)NCCC(O)c1cc2c(Cl)cc(Cl)cc2c2cc(C(F)(F)F)ccc12 (centres undefined) | -77.5% (active)
COc1cc2c(cc1O)CCN1C[C@@H](CC(C)C)[C@@H](O)C[C@@H]21 | 103%
Nc1ccc(C(=O)CSc2nc3ccccc3[nH]2)cc1 | 110%
CCCC(=O)Oc1ccc(/C(=C(\C)c2ccccc2)c2ccc(OCCN(CC)CC)cc2)cc1 | 28.2%
C/C=C(\C)C(C(=O)NC1CCCCC1)N(C(=O)C1CCc2cc(F)ccc2O1)c1ccc(Cl)cc1 (centres undefined) | 111%
Cn1ccc(=O)c(S(N)(=O)=O)c1 | 72.5%
O=c1[nH]c(NCc2ccccc2)nc2nc(Nc3ccc(NC(=S)Nc4ccccc4)cc3)nc(-c3ccc(O)cc3O)c12 | 67.5%
COc1ccc(-n2c(-c3ccccc3)c(-c3ccccc3)c3c(SCC(=O)N/N=C/c4ccc(Cl)cc4)ncnc32)cc1 | 105%
COc1ccc(S(=O)(=O)NCCCNc2nccc(-c3c(-c4cccc([N+](=O)[O-])c4)nc4sccn34)n2)cc1 | 53.5%
